According to PubChem BioAssay AID1159569 (Broad Institute, 2015):
Results with a measured potency or affinity are listed apart. Records with an inconclusive call do not appear. Values without a mark were called inactive. No rule for the calls is given here.

Test: HepG2 cell cytotoxicity, dose response, cytotoxicity control, plate reader, dry powder samples (AID 1159569)
Settings: HepG2 cytotoxicity counterscreen; series mostly up to 50 µM; activity change, negative = cytotoxicity: at the top concentration

Compound | activity change, negative = cytotoxicity
O=C(Nc1ccccc1)N1CCCCN2[C@H](CO)[C@H](c3ccc(C#Cc4cccnc4)cc3)[C@@H]2C1 | -1.87%
CO[C@@H]1CN(C)C(=O)c2ccc(NC(=O)Nc3ccccc3F)cc2OC[C@@H](C)N(Cc2ccccc2F)C[C@H]1C | -9.48%
O=C(C1CCCC1)N1CC2(C1)[C@@H](c1ccccc1)[C@H](CO)N2Cc1ccc(Cl)cc1 | -21.2%
CCc1csc(N2[C@H](C#N)[C@H](c3ccccc3-c3ccc(F)cc3)[C@H]2CO)n1 | -23.6%
C[C@H]1CN([C@@H](C)CO)C(=O)c2c(c3ccccc3n2C)-c2ccccc2CO[C@@H]1CN(C)S(=O)(=O)c1ccc(F)cc1 | -19%
COc1ccc2c3c(n(C)c2c1)[C@@H](CO)N(C(=O)C1CCC1)CC31CN(C(=O)Nc2cccc(F)c2)C1 | -32.2%
COc1ccc(C#Cc2ccc3c(c2)O[C@@H](CN(C)C(=O)Nc2cccc(OC)c2)[C@@H](C)CN([C@H](C)CO)S3(=O)=O)cc1 | -7.99%
C[C@@H]1CN([C@H](C)CO)C(=O)c2cccc(NC(=O)c3nc4ccccc4s3)c2O[C@H]1CN(C)C(=O)Nc1ccc(C(F)(F)F)cc1 | -16.7%
C/C=C/c1ccc2c(c1)[C@H]1[C@H](CCN1C(=O)c1ccc(F)cc1)[C@H](CO)N2 | -28.2%
C[C@@H]1CN([C@H](C)CO)C(=O)c2cc(C#CCc3ccccc3)cnc2O[C@H]1CN(C)C(=O)C1CCC1 | -10.4%
O=C(c1ccc(F)cc1)N1CC(=O)N2[C@H](C1)[C@@H](c1ccc(-c3cccnc3)cc1)[C@@H]2CO | -6.43%
O=C(Nc1ccccc1F)N1CCCCN2[C@H](CO)[C@H](c3ccc(C#Cc4cccnc4)cc3)[C@@H]2C1 | -13.4%
C[C@H](CO)N1C[C@H](C)[C@H](CN(C)CC2CC2)Oc2ccc(NC(=O)Nc3ccccc3)cc2CC1=O | -18.3%
OC[C@H]1[C@H](c2ccccc2)C2(CN(Cc3ccccc3F)C2)N1Cc1ccccc1F | -54.7%
CC(C)(C)S(=O)N1Cc2cc(C(=O)NCc3ccc4c(c3)OCO4)nc(-c3cccc(-c4cc5ccccc5o4)c3)c2[C@H]1CCO (stereo not given in full) | -1.66%
CC(C)(C)[S@@](=O)N1Cc2cc(C(=O)N[C@@H]3CCN(Cc4ccccc4)C3)nc(-c3cccc(-c4cccnc4)c3)c2[C@H]1CCO | -19.4%
CCCc1cn(CC[C@@H]2CC[C@H](NS(=O)(=O)c3ccc(-c4ccccc4)cc3)[C@H](CO)O2)nn1 | -45.1%
CO[C@@H]1CN(C)C(=O)c2ccc(NC(=O)Nc3ccccc3F)cc2OC[C@@H](C)N(CCC(F)(F)F)C[C@H]1C | -11.2% [at 56 µM]
C[C@@H]1CN([C@@H](C)CO)C(=O)c2cccc(NC(=O)c3cnccn3)c2O[C@@H]1CN(C)Cc1ccc(-c2ccccc2)cc1 | -23.5%
CC(C)CNC[C@@H]1[C@@H](c2ccccc2)[C@@H](CO)N1Cc1ccc(F)cc1 | -28%
